# Assay results from publication PMC4336329 (PLoS ONE, 2015).
# Hit rate of the full screen: of about 310,000 compounds, about 14,000 (4.5%) showed an effect of 50% or more. Effects have a minus sign here. Only a selection was taken, and strong results are over-represented in it overall.
# Biological target: human ether-à-go-go-related gene (hERG) potassium channel (human, UniProt Q12809)
# Assay: primary screen, population patch clamp on CHO cells stably expressing hERG; higher = less effect of the substance
# 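Note: peak tail current of the secondary pulse compared with the same well before compound.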
# human ether-à-go-go-related gene (hERG) potassium channel, sequence (Q12809 whole entry, looked up): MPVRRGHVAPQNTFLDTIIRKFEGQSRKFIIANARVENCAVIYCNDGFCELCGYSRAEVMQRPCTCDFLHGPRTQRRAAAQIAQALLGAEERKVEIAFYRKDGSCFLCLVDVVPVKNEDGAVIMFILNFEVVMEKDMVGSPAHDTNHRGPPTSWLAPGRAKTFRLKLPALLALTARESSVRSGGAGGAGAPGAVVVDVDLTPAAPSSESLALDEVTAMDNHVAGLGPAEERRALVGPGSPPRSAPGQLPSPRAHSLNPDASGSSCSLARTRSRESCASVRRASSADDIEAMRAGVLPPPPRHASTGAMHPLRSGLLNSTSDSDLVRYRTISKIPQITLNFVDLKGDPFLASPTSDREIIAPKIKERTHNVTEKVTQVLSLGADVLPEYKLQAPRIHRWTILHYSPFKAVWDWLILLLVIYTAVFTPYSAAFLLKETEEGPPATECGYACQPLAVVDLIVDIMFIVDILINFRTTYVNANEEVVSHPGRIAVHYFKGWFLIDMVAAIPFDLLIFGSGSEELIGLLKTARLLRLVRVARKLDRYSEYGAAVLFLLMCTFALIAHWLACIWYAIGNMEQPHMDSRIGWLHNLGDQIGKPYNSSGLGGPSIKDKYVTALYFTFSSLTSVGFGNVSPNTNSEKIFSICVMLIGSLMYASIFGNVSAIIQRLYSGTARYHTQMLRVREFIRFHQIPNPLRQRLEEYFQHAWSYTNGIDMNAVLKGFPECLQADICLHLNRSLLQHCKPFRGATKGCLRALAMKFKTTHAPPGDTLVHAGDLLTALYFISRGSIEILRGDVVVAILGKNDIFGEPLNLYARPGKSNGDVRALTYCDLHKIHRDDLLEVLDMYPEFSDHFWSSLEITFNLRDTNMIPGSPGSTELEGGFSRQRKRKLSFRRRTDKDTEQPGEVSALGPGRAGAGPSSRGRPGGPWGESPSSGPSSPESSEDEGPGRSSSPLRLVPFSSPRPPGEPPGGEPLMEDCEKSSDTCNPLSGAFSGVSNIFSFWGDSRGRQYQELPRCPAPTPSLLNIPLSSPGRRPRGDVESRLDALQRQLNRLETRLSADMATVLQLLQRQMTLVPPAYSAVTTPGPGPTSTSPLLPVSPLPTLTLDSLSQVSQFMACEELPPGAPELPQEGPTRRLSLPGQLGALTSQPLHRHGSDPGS
row,SMILES,"hERG current change (%, negative = inhibition) at 10uM"
1,COc1ccc(N(C(=O)c2ccco2)S(=O)(=O)c2ccccc2)cc1,-44.3%
2,O=C(NCCCn1ccnc1)c1cn(-c2ccccc2)nc1-c1ccccc1,-47.1%
3,O=S(=O)(Cc1cc(-c2ccccc2Cl)no1)c1ccccc1,-51%
4,Cc1ccc2[nH]c(=O)c(CN(CC3COCCO3)C(=O)Nc3ccccc3C)cc2c1 (centres unmarked),3.87%
5,CCc1cc(=O)oc2cc(OCC(=O)NCCCN3CCOCC3)c(Cl)cc12,4.59%
6,COc1ccccc1CNC(=O)COC(=O)c1cc(=O)[nH]c2ccccc12,1.03%
7,CC(C)CN1C(=O)C(=O)N(CC(=O)c2ccc[nH]2)C1=O,1.48%
8,O=C(c1ccccc1Br)N1CCC(c2nc3ccccc3s2)CC1,-35.1%
9,COc1cc(OC)cc(C(=O)N/N=C/c2ccc(OC)c(COc3ccc(F)cc3)c2)c1,6.62%
10,COc1ccccc1NC(=O)C(=O)NCc1ccncc1,-5.14%
11,CCOC(=O)/C(C#N)=C/N1CCOCC1,-1.97%
12,CC(C)(CN1CCN(Cc2ccccc2)CC1)NS(=O)(=O)c1ccc(Cl)cc1,-74.7%
13,Cc1ccc(NC(=O)c2ccc(Cl)c(S(=O)(=O)N3CCCCCC3)c2)nc1,-57.9%
14,Cc1cc(CC(C)C)n(-c2nc3ccccc3c(=O)n2OCc2ccccc2)n1,-7.08%
15,CC(C)OC(=O)c1c2c(n3ccccc13)C(=O)c1ccccc1C2=O,5.73%
16,Cc1oc2ncnc(N)c2c1C,8.52%
17,Cc1[nH]c2c(C(=O)N3CCCC(CCC(=O)NCc4ccccc4F)C3)cccc2c1C (centres unmarked),3.39%
18,O=C(CN1CCCCCC1)N/N=C/c1ccc2ccccc2c1,-64.6%
19,OCCSc1nc(-c2ccccc2)nc2c1CCC2,-12%
20,CC(NC(=O)Cc1ccc(NS(=O)(=O)c2cccc(C(F)(F)F)c2)cc1)c1ccccn1 (centres unmarked),-7.55%
21,O=C(c1ccc2c(=O)n(C3CCCC3)c(=S)[nH]c2c1)N1CCN(C2CCCCC2)CC1,6.5%
22,COC(=O)C1=C(C(=O)OC)[C@@H]2N(C)c3ccc(OC)cc3[C@@]23C[C@@H](C(=O)OC)N(C(=O)CC(C)C)C3=N1,-14.9%

row,SMILES,"hERG current change (%, negative = inhibition) at 10uM"
1,C=CCn1c(SCC(=O)NC2CCCC2)nc2sc(C)cc2c1=O,-5.84%
2,COc1ccc(C2C(C(=O)Nc3cccnc3)=C(C)Nc3nc(-c4cccs4)nn32)cc1 (centres unmarked),-39.6%
3,O=C(NC1CCN(Cc2ccccc2)CC1)c1c(F)cccc1F,-24.4%
4,O=C1CC2(CCN(C(=O)c3cccc(F)c3)CC2)Oc2ccccc21,-75.1%
5,CCC1CCCCN1CCn1c(=S)[nH]c2cc(OC)c(OC)cc2c1=O (centres unmarked),-25.4%
6,CC(C)Oc1ccc(S(=O)(=O)N2CCOCC2)cc1NC(=O)CC1OC(=O)c2ccccc21 (centres unmarked),-25%
7,O=C(NCCCN1CCOCC1)c1cccc(S(=O)(=O)N2CCN(c3ccccc3)CC2)c1,-71.8%
8,CNS(=O)(=O)c1cccc2cccnc12,11.1%
9,CCOc1ccccc1NC(=O)c1cccc(NC(=O)CC(c2ccccc2)c2ccccc2)c1,-67.1%
10,Cn1c(C(=O)NCCCN2CCCCC2)cc2sccc21,-49%
11,Cc1nn2c(-c3cccc(NC(=O)CSc4nc5ccccc5o4)c3)nnc2c2ccccc12,-70.8%
12,CCN(CC)CCn1c(C)nc2ccccc21.Cl,-9.07%
13,CNCC[C@H](Oc1cccc2ccccc12)c1cccs1.Cl,-36%
14,O=C(NCCCn1ccnc1)c1nn2c(C(F)(F)F)cc(-c3ccc(Br)cc3)nc2c1Cl,-65.7%
15,CCN(c1ccccc1)S(=O)(=O)c1ccc(C(=O)Nc2ccncc2)cc1,-68.7%
16,Cc1cccc(NC(=O)c2cccc(NC(=O)Cc3cccs3)c2)c1,4.72%
17,COc1ccc(CCN(C(=O)c2snc(C(N)=O)c2N)C(C)C(=O)NC2CCCCC2)cc1OC (centres unmarked),-13.9%
18,CN(CCC#N)C(=O)c1cc2c(s1)-c1ccccc1SC2,-8.88%
19,COc1cccc(CC2(CO)CCCN(S(=O)(=O)N(C)C)C2)c1 (centres unmarked),42.4%
20,O=C(c1ccco1)N1CCN(c2nc(C3CC3)nc3sc4c(c23)CCCC4)CC1,-29.7%
21,CCOc1nc2ccccc2cc1C=O,-5.31%
22,Cn1c(SCC(=O)N2CCOCC2)nnc1-c1ccc2ncccc2c1,15.4%
